# Assay outcomes: PubChem, National Center for Advancing Translational Sciences (NCATS)
# Most compounds without a hit are left out; they make up all but 8.3% or so of the library.
# HCMV inh: blocks human cytomegalovirus replication | HFF cells, HCMV-luciferase reporter, 72 h; hits give low values | activity change, negative = inhibition, % at 57.5 µM | 410,000 compounds, 4.5% hits | AID 1259415; in the data active = activity change below about -60%; inconclusive = no clear call, values can overlap the other calls; inactive = above about -39%
#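 Cell-based, HFFs, 1000 cells/well, 16 h 37C; cpds in DMSO + HCMV-luc, MOI 1 PFU/cell; 72 h 37C; OneGlo luminescence after 5 min RT; norm. to buffer vs Salinomycin 10uM.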
# MARV entry inh: blocks Marburg virus binding to or entry into cells; Marburg virus pseudotyped entry inhibition, cell reporter; Potency, µM (doses to about 37.8 µM), without a hit: at the highest dose activity change, negative = inhibition, actives largely listed as inhibitors; 300,000 compounds, 1.8% hits; AID 540276; calls by dose curve; tested in HEK293 cells; note: potency is the fitted concentration of half-maximal effect
# LASV entry inh: inhibitors of Lassa virus binding or cell entry; AID 540256; 300,000 compounds, 1.2% hits; Lassa virus pseudotype entry inhibition, cell reporter; Potency, µM (series often up to 37.9 µM), without a hit: at the top dose activity change, negative = inhibition, actives largely listed as inhibitors; calls by dose curve; tested in HEK293 cells; note: potency is the fitted concentration of half-maximal effect; nearly all actives have a fitted effect of over 50% in size
# HCV inhibitor: inhibitors of hepatitis C virus infection; 340,000 compounds, 3.4% hits; AID 651820; Huh7.5.1 HCVcc-Cre infection, luciferase reporter, 44 h; Potency, µM (highest dose often 41.8 µM), without a hit: at the top dose activity change, negative = inhibition, hits mostly inhibitors; note: potency is the fitted concentration of half-maximal effect
#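 Luciferase read-out (15 sec integration) after a 15 min room-temperature substrate step quantifies HCVcc-Cre infection. Cells, 1,000 per well, had compound added 4 h post-plating, then virus at ~0.5 moi, and were cultured 44 h.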
# Giardia FBPA inh: Giardia lamblia aldolase inhibition; purified Giardia FBPA; Potency, µM (series often up to 59.6 µM), inactives show top-dose activity, negative = inhibition, hits mostly inhibitors; 290,000 compounds, 0.71% hits; note: potency is the fitted concentration of half-maximal effect; nearly all actives have a fitted effect of over 55% in size
# Target sequence (A8B2U2 whole entry, looked up): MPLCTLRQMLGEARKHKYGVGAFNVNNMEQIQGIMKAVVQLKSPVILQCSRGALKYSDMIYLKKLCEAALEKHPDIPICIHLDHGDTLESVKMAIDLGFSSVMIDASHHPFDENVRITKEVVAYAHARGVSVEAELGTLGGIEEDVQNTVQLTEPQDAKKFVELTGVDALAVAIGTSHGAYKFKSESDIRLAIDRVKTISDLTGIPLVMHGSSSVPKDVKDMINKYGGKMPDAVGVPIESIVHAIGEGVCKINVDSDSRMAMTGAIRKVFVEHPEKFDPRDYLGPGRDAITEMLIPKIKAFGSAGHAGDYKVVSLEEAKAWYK
#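 Giardia FBPA (40 nM reagent) was preincubated 10 min at RT with compound (up to 57.5 uM final), then substrate plus GAPDH/TPI/NAD/arsenate coupling system with diaphorase/resazurin was added; resorufin fluorescence (525/598 nm) was read after 20 min.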
# FMDV antiviral: foot and mouth disease virus antiviral activity | FMDV antiviral cell-based qHTS | Potency, µM (series often up to 57.9 µM), without a hit: top-dose activity change, negative = inhibition, hits mostly inhibitors | 410,000 compounds, 1.2% hits; calls by dose curve; tested in HEK293T cells; note: read-out not given here; potency is the fitted concentration of half-maximal effect; nearly all actives have a fitted effect of over 45% in size
# The depositor's hits bear a star; ? = inconclusive; . = no result shown; + = active, no number; ! = not active in a repeat; [ ] = another dose, or the depositor's remark. Unless noted, calls come from the whole dose curve; as a rule, active = well fitted curve in the direction sought with a large enough effect; inconclusive = small, poorly fitted or top-dose-only effect, or another doubt; inactive = no such curve, though single readings can be large; an effect the other way counts as inactive or inconclusive. % is set by controls: 0 for no effect and ±100 for the full control effect.
SMILES,HCMV inh,MARV entry inh,LASV entry inh,HCV inhibitor,Giardia FBPA inh,FMDV antiviral
CCc1cccc(NC(=O)COc2cc(=O)n(CC)c3ccccc23)c1,11.7,24.2%[46.1 µM],?,.,.,-21.9%
Clc1ccc(OCc2nnc(SCCN3CCCCC3)n2Cc2ccco2)cc1,-0.5,25.9µM*!,-21.4%,?,8.2%,-10.9%
COc1cc(OC)cc(C(=O)NCCc2csc(-c3ccc(C(F)(F)F)cc3)n2)c1,-34.9,.,3.3%[46.1 µM],.,.,?
O=C(O)CN(c1ccc2c(c1)OCCO2)S(=O)(=O)c1ccccc1,-69.0*,13.3%,15.8%,17.8%,0.8%,-1.4%
CCS(=O)(=O)N1CCC(C(=O)NCCC(C)C)CC1,-16.6,.,-18.8%[46.1 µM],.,.,-4.1%
Cc1cc([N+](=O)[O-])nn1CC(=O)Nc1ccccn1,-13.8,16.2%[46.1 µM],0.9%,10.4%,-0.5%,1.7%
O=C(c1ccc2c(c1)C(=O)NC2=O)c1ccc2c(c1)C(=O)NC2=O,3.0,.,.,.,.,.
CCC(C(=O)NCC1CCCO1)N(Cc1ccccc1)C(=O)CNS(=O)(=O)c1ccccc1 (centres undefined),-35.2,-4.1%[46.1 µM],-14.3%,3.2%,5.7%,-1.7%
COc1ccccc1CCC(=O)Nc1ccc2c(c1)c(=O)n(C)n2-c1cccs1,-83.7*,.,.,.,.,-2.7%
COc1ccccc1CNc1ncnc2c1c(-c1ccccc1)cn2-c1cccc(C)c1,-60.5*,.,-14.1%[46.1 µM],.,.,?
COc1ccc(NC(=O)CCOc2ccccc2C)cc1S(=O)(=O)N1CCCCC1,?,?,?,11.2µM*,.,?
COc1cc2c(cc1NC(=O)CSc1nnc(Cc3cccs3)n1Cc1ccco1)oc1ccccc12,42.8,?,-8.7%,2µM*,4.3%,?
c1ccc2c(CN3CCCCCC3)c[nH]c2c1,-77.2*,?,-14.9%,-28.6%,0.0%,0.0%
CCCCCCn1c(N2CCC(C)CC2)nc2c1c(=O)[nH]c(=O)n2C,-18.5,-14.0%,?,9.2%,9.2%,20µM*
C=Cc1ccc(Cn2c(=O)cc(C)c3c(C)nn(C)c32)cc1,-9.5,.,?,.,.,?
CCCCN(CC)C(=O)CSc1nc2ccccc2c(=O)n1CC1COc2ccccc2O1 (centres undefined),?,?,-26.3%,10µM*,0.7%,-21.1%
CCC[C@H]1C[C@H](C(=O)NC(C(C)Cl)C2O[C@@H](SC)C(OP(=O)(O)O)[C@@H](O)[C@@H]2O)N(C)C1 (some centres undefined),.,.,.,.,9.8%,.
COc1ccc(-c2cc(C3C4C=CCC(C)C4C(=O)N3Cc3ccccc3)ccc2F)cc1OC (centres undefined),.,.,.,.,-2.7%,.
Cc1nc(N)sc1-c1csc(Nc2ccc(S(N)(=O)=O)cc2)n1,-15.1,.,.,10µM*,?,-7.0%
Cc1c2ccccc2c(C)c2c1ccc1ccccc12,6.2,.,.,10µM*,.,13.3%
Cc1cccc(/C(N)=N/OC(=O)N2CCOCC2)c1,-74.0*,23.1µM*,16.4µM*,?,-2.2%,.
CCOC(=O)c1c(-c2ccccc2)oc2ccc(OC)cc12,9.1,27.7%,-1.0%,11.2µM*,0.4%,-4.9%
CCc1ccc(NC2=CC(=O)C(=O)c3ccccc32)cc1,-13.9,?,?,?,.,0.0%
CCc1nc(CN2CCN(c3ccc(C(F)(F)F)cn3)CC2)c(C)[nH]1,-20.3,.,.,10µM*,-16.6%,?
COc1ccc(C(=O)c2sc(NC(C)C)nc2N)cc1OC,?,-7.6%,9.5%,?,0.6%,4.3%
Cc1ccc(Cl)cc1NC(=O)C1CCN(c2nc3ccccc3n3cccc23)CC1,31.1,.,-3.2%[46.1 µM],.,.,-0.3%
C[C@]12C=CC(=O)C=C1CCC1C2C(=O)C[C@]2(C)C1CC[C@]2(O)C(=O)CO (some centres undefined),.,.,.,.,5.3%,-2.0%
Cc1cc(C(=O)CN2C(=O)c3ccccc3S2(=O)=O)c(C)n1C(C)C,+,0.501µM*,2µM*,-4.4%,.,?
